# Screens as filed in PubChem BioAssay.
# CRFR2-BP antag = antagonists of CRF-BP/CRF-R2 complex, primary screen, cell-based, HEK293, calcium dye fluorescence, uHTS. 350,000 tested, 0.59% active. inhibition, % at 11.8 µM. CRF-induced calcium fluorescence. AID 588475, 2011;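 active = inhibition of the ligand-induced calcium signal above about 50% at the single tested concentration, limit read from the data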
# MEKK3 PB1 HTS = modulators of MEKK3-MEK5 PB1 binding, primary screen, biochemical, wildtype MEKK3, multiplex bead flow cytometry, Alexa488-MEK5 | Mitogen-activated protein kinase kinase kinase 3 (Homo sapiens), Q99759 | bead-based flow cytometry, Alexa488-MEK5 binding to MEKK3; actives lie on both sides; 0 = blocked by unlabeled MEK5, 100 = vehicle | binding response (% of control), % at 10 µM | 290,000 tested, 1.4% active;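 active = binding response more than 3 SD above or below the average of its plate-row segment, actives on both sides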;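 note: Alexa488 bead fluorescence after subtracting the streptavidin-only scavenger bead signal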
# Target sequence (Q99759 whole entry, looked up): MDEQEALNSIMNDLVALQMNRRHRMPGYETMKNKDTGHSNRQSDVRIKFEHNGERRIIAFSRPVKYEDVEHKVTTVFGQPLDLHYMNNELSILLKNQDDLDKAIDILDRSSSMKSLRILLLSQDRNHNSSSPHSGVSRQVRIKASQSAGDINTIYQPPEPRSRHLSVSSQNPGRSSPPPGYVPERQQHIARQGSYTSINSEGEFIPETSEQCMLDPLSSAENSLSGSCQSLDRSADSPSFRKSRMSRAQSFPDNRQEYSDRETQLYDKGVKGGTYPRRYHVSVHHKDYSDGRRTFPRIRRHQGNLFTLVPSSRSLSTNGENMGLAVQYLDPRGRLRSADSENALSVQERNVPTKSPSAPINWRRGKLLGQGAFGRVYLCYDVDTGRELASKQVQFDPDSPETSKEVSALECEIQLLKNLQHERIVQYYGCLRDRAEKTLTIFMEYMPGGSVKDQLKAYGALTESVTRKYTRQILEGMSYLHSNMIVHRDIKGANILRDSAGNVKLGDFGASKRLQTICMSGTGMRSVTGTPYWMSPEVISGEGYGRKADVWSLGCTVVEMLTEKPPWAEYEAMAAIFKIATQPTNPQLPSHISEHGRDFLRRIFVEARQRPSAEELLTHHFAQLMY
# CRFBP-R2 agonist = agonists of CRF-BP/CRF-R2 complex, primary screen, cell-based, HEK293, calcium dye fluorescence, uHTS; calcium dye fluorescence (FLIPR); percent of saturating CRF peptide response; activation, % at 13.2 µM; 350,000 tested, 0.46% active; CRF-binding protein / CRF receptor 2 complex (human);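 active = activation of at least 50%, plus an integration ratio under a set limit after plate pattern correction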
# MEKK2mut PB1 HTS = MEK5 binding signal on mutant MEKK2 PB1, primary screen, biochemical, multiplex bead flow cytometry, Alexa488-MEK5 | Alexa488-MEK5 binding to MEKK2 mutant | percent response, % at 10 µM | 290,000 tested, 0.35% active; in the data active = percent response above about 24%, passing the limit was not always enough
# ABCB6 inh MLPCN = ABCB6 transporter inhibitors, primary screen, K562-ABCB6 cells, flow cytometry, MLPCN library | ATP-binding cassette sub-family B member 6 (Homo sapiens), Q9NP58 | K562-ABCB6 porphyrin accumulation, 1 h; hits give low values | fluorescence ratio to DMSO, % at 10 µM | 360,000 tested, 0.19% active;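 active = fluorescence ratio to DMSO below 75%, the collection mean minus 3 SD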;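 note: signal is porphyrin accumulated inside mitochondria; lower ratio means ABCB6 inhibition with less porphyrin fluorescence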
# MEKK2 WT-MEK5 = modulators of MEK5 binding to wildtype MEKK2, primary screen, biochemical, multiplex bead flow cytometry, Alexa488-MEK5; Alexa488-MEK5 binding to MEKK2 WT; actives lie on both sides; binding response (% of control), % at 10 µM; 290,000 tested, 1.1% active; in the data active = binding response below about 67% or above about 130%
# MEKK2wt confirm = modulators of MEK5 binding to wildtype MEKK2, confirmation, biochemical, single concentration, multiplex bead flow cytometry. shares compounds with MEKK3 PB1 HTS. Alexa488-MEK5 binding to MEKK2 WT; actives lie on both sides. binding response (% of control), % at 10 µM. 5,900 tested, 2.4% active. AID 1892, 2009; in the data active = binding response below about 16% or above about 210%; inactive = in between
# MEKK2mut confirm = mutant MEKK2 PB1-MEK5 binding signal retest – biochemical, single concentration, multiplex bead flow cytometry, confirmation | shares compounds with MEKK3 PB1 HTS | Alexa488-MEK5 binding to MEKK2 mutant | percent response, % at 10 µM | 5,900 tested, 2% active | AID 1893, 2009; in the data active = percent response mostly above about 71%, no sharp cut-off; inactive = mostly below about 38%;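 note: higher means compound restores mutant binding toward wildtype level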
# MEKK3 confirm = MEKK3 wild-type PB1 binding to MEK5, inhibitors, confirmation, biochemical, bead multiplex flow cytometry, single concentration, wildtype. shares compounds with MEKK3 PB1 HTS. Alexa488-MEK5 binding to MEKK3; hits give low values. binding response (% of control), % at 10 µM. 5,900 tested, 1.8% active. AID 1894, 2009;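 active = binding response below 72% of control, or above a set upper limit, though filed actives all read lower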;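 note: lower values mean stronger disruption of MEK5 binding to MEKK3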
# Hits are given with their value; n = inactive; x = no result shown; [ ] = another dose, or the depositor's remark. Hits are enriched below; roughly 2.9% of the tested compounds scored in any of these assays.
SMILES,CRFR2-BP antag,MEKK3 PB1 HTS,CRFBP-R2 agonist,MEKK2mut PB1 HTS,ABCB6 inh MLPCN,MEKK2 WT-MEK5,MEKK2wt confirm,MEKK2mut confirm,MEKK3 confirm
CCCCCCCCC[n+]1cccc2c3ccccc3ccc21,n,n,n,n,n,135.0,n,n,n
c1ccc(-c2cn3nc(-c4ccccc4)c(-c4ccccc4)nc3n2)cc1,n,n,n,n,n,63[inhibitor],n,n,n
CNS(=O)(=O)c1ccc2c(c1)NC(=O)C1CCCN21 (stereo not given),n,153.0,n,n,n,n,n,n,n
O=C(c1cccs1)N1CCCC(c2nc3c(nnn3Cc3ccccc3Cl)c(=O)[nH]2)C1 (stereo not given),n,n,n,n,n,n,x,x,x
COc1cccc(NC(=O)c2ccc(NCCCN3CC(C)CC(C)C3)c([N+](=O)[O-])c2)c1 (stereo not given),n,n,n,n,n,139,n,n,n
Cc1noc(C)c1-c1ccc(C(=O)NCc2ccc(Cl)cc2)c2occc12,x,x,x,x,n,x,x,x,x
CCOC(=O)c1c(C)n(-c2ccccc2)c2ccc(OCCN(C)C)cc12,n,n,n,n,n,n,x,x,x
COc1cc(CNC2CCCC2)cc(Cl)c1OCc1ccccc1Cl,n,n,n,n,n,207.0,n,n,n
COc1ccc(-n2nc(C(=O)NCC(=O)NCCCN3CCCCCC3)c3ccccc3c2=O)cc1Cl,n,n,n,n,n,149,n,n,n
CCn1c(SCC(=O)N/N=C/c2ccc(O)c(OC)c2)nc2ccccc21,n,163.0,n,n,n,n,n,n,n
C=C(C)[C@@H]1CC=C(CN2CCC(N3CCC(C(=O)N4CCCC4)CC3)CC2)CC1,n,n,n,n,n,142,n,n,n
Cc1cc(C)c(S(=O)(=O)N2CCCCC2CCNC(=O)C(=O)NCCN2CCOCC2)c(C)c1 (stereo not given),n,x,n,x,n,x,x,x,x
CCOc1ccc(NC(=O)C2C3C=CC4(O3)C2C(=O)N(Cc2cccnc2)C4C(=O)NC2CCCCC2)cc1 (stereo not given),n,n,n,n,n,n,x,x,x
CC(C)N=c1cc2n(-c3ccc(Cl)cc3)c3ccccc3nc-2cc1Nc1ccc(Cl)cc1,n,70.0[inhibitor],n,n,n,n,n,n,53.0
Cc1cc(C)nc(-n2ncc3c2CC(c2ccccc2C)CC3=O)n1 (stereo not given),n,137.0,n,n,n,n,n,n,n
CCCCNC(=S)NC(=O)c1ccccc1Br,n,154,n,n,n,n,n,n,n
CN(C(=O)c1ccc(NC(=O)C2CCN(C(=O)OC(C)(C)C)CC2)cc1)C1CCC1,n,x,n,x,n,x,x,x,x
O=C(CSc1n[nH]c(=O)n1Cc1ccco1)c1ccc(F)cc1,n,131.0,n,n,n,n,n,n,n
CCCCC(CCC(=O)Nc1ccc(C(=O)OC)cc1)C(=O)O (stereo not given),n,123,n,n,n,n,n,n,n
N[C@@H](Cc1cnc[nH]1)C(=O)Nc1ccc2ccccc2c1,n,x,n,x,n,x,x,x,x
CC(C)(C)c1ccc(NC(=O)Nc2ccc(F)cc2)cc1,n,130.0,n,n,n,n,n,n,n
O=C(CCSCCC(=O)NCCN1CCOCC1)NCCN1CCOCC1,n,81.0[inhibitor],n,n,n,n,n,n,n
CCCCc1ccc(NC(=O)CC(C)C)cc1,n,n,n,n,n,n,x,x,x
CC1CCCN(C(=O)COC(=O)Cn2cnc3ccccc32)C1 (stereo not given),n,x,n,x,n,x,x,x,x
COc1ccccc1NC(=O)N1CCOCC1,n,n,n,n,n,n,x,x,x
SMILES,CRFR2-BP antag,MEKK3 PB1 HTS,CRFBP-R2 agonist,MEKK2mut PB1 HTS,ABCB6 inh MLPCN,MEKK2 WT-MEK5,MEKK2wt confirm,MEKK2mut confirm,MEKK3 confirm
CCSc1nnc(-c2sc3nnc(-c4ccccc4)c(-c4ccccc4)c3c2N)o1,n,n,116.2,n,n,70.0[inhibitor],n,n,n
CCCCC(CC(O)COCCC)c1n[nH]c(=S)n1-c1ccccc1 (stereo not given),n,128.0,n,n,n,n,n,n,n
CCOC(=O)c1ccc(N(C(=O)c2ccco2)C(C(=O)NC2CCCC2)c2ccncc2)cc1 (stereo not given),n,n,n,n,n,n,x,x,x
COc1ccc(NC(=O)C2CCC(CNS(=O)(=O)c3cccs3)CC2)cc1 (stereo not given),n,5.0[inhibitor],n,n,n,7.0[inhibitor],n,n,n
C/C(=N\NC(=O)c1cccc(S(=O)(=O)Nc2ccc(C)cc2C)c1)c1ccncc1,n,x,n,x,n,x,x,x,x
C=CCSc1ncnc2sc(C)c(C)c12,n,n,n,n,n,n,x,x,x
CCCNC(=O)Cn1nc([N+](=O)[O-])c([N+](=O)[O-])c1C,n,60[inhibitor],n,n,n,58[inhibitor],n,n,n
O=C(c1ccc(S(=O)(=O)N2CCCCC2)cc1)N1CCCc2ccccc21,n,n,n,n,n,n,x,x,x
Cc1c(C)n(-c2ccccc2)c2ncnc(NCCN(C)C)c12,n,n,n,n,n,n,x,x,x
COCc1ccc(C(=O)N2CCCC(N3CCN(c4cccc(Cl)c4)CC3)C2)s1 (stereo not given),n,x,n,x,n,x,x,x,x
CC(C)C[C@H](NC(=O)c1nc[nH]c1C(=O)NC1CCN(C(=O)OC(C)(C)C)CC1)C(=O)OC(C)(C)C,n,n,n,n,n,n,x,x,x
O=C(O)Cn1c(-c2cscn2)nc2ccccc21,n,123,n,n,n,n,n,n,n
CCOC(=O)Cc1csc(NC(=O)c2c(O)c3ccccc3n(CC(C)C)c2=O)n1,n,73.0[inhibitor],n,n,n,n,n,n,n
CCc1ccccc1Nc1cc(C(=O)NCc2ccccn2)c2ccccc2n1,n,131.0,n,n,n,n,n,n,n
CCc1ccc(OCCCCCn2ccnc2)cc1,n,n,n,n,n,n,x,x,x
